Laboratory results from PubChem BioAssay.
The source made the active and inactive calls.

Assays:
[1] = test system: Plasmodium falciparum Sir2 (PF13_0152, Sir2A); test: Plasmodium falciparum Sir2A binding compounds – biochemical, small-molecule microarray, 635 nm fluorescence, primary screen (AID 1098); details: fluorescence 635 nm, higher = more signal;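 note: score merges spot fluorescence intensity with its signal-to-noise ratio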
[2] = probe aDKK1 binding to arrayed compounds – biochemical, biotinylated probe, 635/667 nm fluorescence, primary screen (AID 1099); details: small-molecule microarray, higher = more signal;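 note: score merges 667nm spot fluorescence with signal to noise across triplicate slides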
[3] = probe aCHRDL2 binding to arrayed compounds – biochemical, biotinylated probe, 635/667 nm fluorescence, primary screen (AID 1100); details: small-molecule microarray, higher = more signal
[4] = change in splice reporter luminescence, either direction, cell-based, HEK293, spliceosome inhibition project, primary screen (AID 1101); details: HEK293 splicing luciferase reporter, 24 h, higher = more signal, called active from +8 up or from −8 down;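 note: HEK293 cells carrying a splicing-competent luciferase reporter gene; test concentration not given here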
[5] = target: Fibroblast growth factor 10 (Homo sapiens) (UniProt O15520); test: compounds binding fibroblast growth factor 10 – biochemical, small-molecule microarray, 635 nm fluorescence, primary screen (AID 1102); details: FGF10 binding, fluorescence 635 nm, higher = more signal
Fibroblast growth factor 10 (Homo sapiens), sequence (O15520 whole entry, looked up): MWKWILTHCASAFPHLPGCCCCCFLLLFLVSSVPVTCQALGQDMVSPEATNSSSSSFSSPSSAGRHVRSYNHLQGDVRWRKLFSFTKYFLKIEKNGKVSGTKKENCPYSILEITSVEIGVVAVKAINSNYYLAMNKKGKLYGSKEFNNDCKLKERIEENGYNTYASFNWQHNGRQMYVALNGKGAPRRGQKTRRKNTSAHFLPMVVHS

[6] = test system: glycogen synthase kinase-3 (GSK3A per assay name; protocol says GSK3B); test: compounds binding glycogen synthase kinase-3 – biochemical, small-molecule microarray, 635 nm fluorescence, GSK3A, primary screen (AID 1103); details: fluorescence 635 nm, higher = more signal; note: the record names both GSK3A and GSK3B
[7] = target: Epidermal growth factor receptor (Homo sapiens) (UniProt P00533); test: compounds binding epidermal growth factor receptor – biochemical, small-molecule microarray, 635 nm fluorescence, primary screen (AID 1104); details: EGFR binding, higher = more signal;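 note: score merges 667 nm emission intensity with spot signal to noise over triplicate slides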
Epidermal growth factor receptor (Homo sapiens), sequence (P00533 whole entry, looked up): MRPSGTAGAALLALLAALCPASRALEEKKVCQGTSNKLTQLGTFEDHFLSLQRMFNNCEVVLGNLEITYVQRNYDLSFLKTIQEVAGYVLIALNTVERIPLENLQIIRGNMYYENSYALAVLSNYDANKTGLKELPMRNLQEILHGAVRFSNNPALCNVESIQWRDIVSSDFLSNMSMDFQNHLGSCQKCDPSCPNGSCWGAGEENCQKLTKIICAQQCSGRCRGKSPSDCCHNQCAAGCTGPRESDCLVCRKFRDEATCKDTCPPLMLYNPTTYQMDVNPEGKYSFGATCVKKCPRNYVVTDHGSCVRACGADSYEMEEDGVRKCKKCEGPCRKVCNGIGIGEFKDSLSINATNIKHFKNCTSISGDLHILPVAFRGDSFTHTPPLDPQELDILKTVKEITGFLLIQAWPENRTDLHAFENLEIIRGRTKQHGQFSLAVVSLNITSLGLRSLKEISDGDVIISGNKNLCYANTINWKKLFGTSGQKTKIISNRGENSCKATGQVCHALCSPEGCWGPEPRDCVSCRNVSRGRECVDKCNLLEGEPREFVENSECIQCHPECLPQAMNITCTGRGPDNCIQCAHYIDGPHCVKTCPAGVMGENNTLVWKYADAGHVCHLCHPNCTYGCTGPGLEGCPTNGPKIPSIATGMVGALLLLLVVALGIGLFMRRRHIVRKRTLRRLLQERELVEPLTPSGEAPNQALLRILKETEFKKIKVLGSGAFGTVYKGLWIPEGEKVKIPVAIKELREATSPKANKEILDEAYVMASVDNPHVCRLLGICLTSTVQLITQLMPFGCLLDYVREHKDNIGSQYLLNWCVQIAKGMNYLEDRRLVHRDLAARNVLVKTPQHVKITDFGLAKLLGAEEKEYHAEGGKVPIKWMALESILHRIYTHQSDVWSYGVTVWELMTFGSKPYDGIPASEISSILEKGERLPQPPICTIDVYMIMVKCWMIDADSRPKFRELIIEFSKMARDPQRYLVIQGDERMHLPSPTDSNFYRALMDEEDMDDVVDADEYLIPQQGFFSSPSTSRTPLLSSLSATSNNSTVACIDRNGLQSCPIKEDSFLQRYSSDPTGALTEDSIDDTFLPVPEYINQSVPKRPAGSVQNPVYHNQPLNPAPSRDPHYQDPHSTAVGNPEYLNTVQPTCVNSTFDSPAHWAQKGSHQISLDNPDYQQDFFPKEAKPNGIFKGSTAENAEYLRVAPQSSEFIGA

[8] = target: Follistatin-related protein 3 (Homo sapiens) (UniProt O95633); test: compounds binding follistatin-related protein 3 – biochemical, small-molecule microarray, 635 nm fluorescence, primary screen (AID 1105); details: FSTL3 binding, higher = more signal;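 note: score merges emission near 667 nm and signal to noise per printed spot across three slides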
Follistatin-related protein 3 (Homo sapiens), sequence (O95633 whole entry, looked up): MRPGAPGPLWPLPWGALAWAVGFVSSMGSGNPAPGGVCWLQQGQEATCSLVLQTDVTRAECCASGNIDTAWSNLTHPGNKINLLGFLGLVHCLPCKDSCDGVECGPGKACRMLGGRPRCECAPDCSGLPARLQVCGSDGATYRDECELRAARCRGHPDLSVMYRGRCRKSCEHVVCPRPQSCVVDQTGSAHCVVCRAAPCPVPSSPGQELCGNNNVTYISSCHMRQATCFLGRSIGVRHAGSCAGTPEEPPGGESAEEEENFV

[9] = target: Dickkopf-related protein 1 (Homo sapiens) (UniProt O94907); test: small molecules binding DKK1 protein – biochemical, small-molecule microarray, 635 nm fluorescence scan, primary screen (AID 1106); details: higher = more signal;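 note: score merges emission near 667 nm with signal to noise over three replicate slides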
Dickkopf-related protein 1 (Homo sapiens), sequence (O94907 whole entry, looked up): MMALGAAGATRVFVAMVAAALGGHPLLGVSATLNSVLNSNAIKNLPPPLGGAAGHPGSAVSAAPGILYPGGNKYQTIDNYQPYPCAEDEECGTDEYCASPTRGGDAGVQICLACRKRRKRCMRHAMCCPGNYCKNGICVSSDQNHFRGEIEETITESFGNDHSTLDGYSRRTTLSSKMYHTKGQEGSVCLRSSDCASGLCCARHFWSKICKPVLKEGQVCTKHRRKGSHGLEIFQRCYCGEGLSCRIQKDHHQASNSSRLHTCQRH

[10] = test system: Inhibin beta A chain (activin A); test: small molecules binding activin A – biochemical, small-molecule microarray, 635 nm fluorescence scan, primary screen (AID 1107); details: INHBA, higher = more signal;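 note: mouse activin A protein probed at 4.33 µg/mL on printed slides; score merges bound-protein fluorescence near 667 nm with spot signal-to-noise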
[11] = test system: Human papillomavirus type 1a protein E7 (residues 44-93); test: small molecules binding HPV E7 44-93 – biochemical, small-molecule microarray, residues 44-93, 635 nm fluorescence, primary screen (AID 1108); details: fluorescence 635 nm, higher = more signal;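 note: E7 fragment applied at 1 µg/mL in TBST for 1 h at 4 C; score combines spot fluorescence with its signal to noise ratio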
[12] = hepatitis C replication reporter changes, two-sided – Huh7 cells, luciferase reporter, HCV replication inhibitor project, primary screen (AID 1109); details: Huh7 HCV replicon luciferase reporter, 48 h; higher = more signal;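 note: huh7 hepatoma cells harbouring a luciferase neomycin HCV replicon reporter; luciferase luminescence as measure of HCV replicon replication; test concentration not given here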
[13] = target: Left-right determination factor 2 (Homo sapiens) (UniProt O00292); test: small molecules binding LEFTY2 protein – biochemical, small-molecule microarray, 635 nm fluorescence scan, primary screen (AID 1110); details: higher = more signal
Left-right determination factor 2 (Homo sapiens), sequence (O00292 whole entry, looked up): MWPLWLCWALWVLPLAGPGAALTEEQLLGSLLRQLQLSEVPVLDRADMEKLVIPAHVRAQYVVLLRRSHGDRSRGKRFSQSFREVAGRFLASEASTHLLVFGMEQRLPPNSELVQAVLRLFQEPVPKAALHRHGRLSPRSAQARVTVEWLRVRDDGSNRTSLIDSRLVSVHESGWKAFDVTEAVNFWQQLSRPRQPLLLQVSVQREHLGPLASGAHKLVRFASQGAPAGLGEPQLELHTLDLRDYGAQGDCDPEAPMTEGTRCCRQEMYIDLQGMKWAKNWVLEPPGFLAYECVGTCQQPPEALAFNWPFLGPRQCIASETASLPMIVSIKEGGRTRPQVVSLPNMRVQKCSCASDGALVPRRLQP

[14] = target: Calmodulin-1 (Homo sapiens) (UniProt P0DP23); test: small molecules binding calmodulin-1 with EGTA – biochemical, small-molecule microarray, Cy5-labelled CALM1, profiling panel (AID 1111); details: Cy5-CALM1 binding fluorescence, higher = more signal;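 note: labelled calmodulin applied in Tris saline Tween buffer holding calcium plus EGTA and DTT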
[15] = target: Calmodulin-1 (Homo sapiens) (UniProt P0DP23); test: small molecules binding Ca-loaded calmodulin-1 – biochemical, small-molecule microarray, Cy5-labelled CALM1, plus calcium, artefact control for SMM control-protein annotation, profiling panel (AID 1112); details: Cy5-CALM1 binding fluorescence, higher = more signal;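 note: score merges spot fluorescence with signal to noise from triplicate slides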
[16] = probe aWnt5a binding to arrayed compounds – biochemical, biotinylated probe, 635/667 nm fluorescence, primary screen (AID 1113); details: small-molecule microarray, higher = more signal;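 note: score merges 667 nm fluorescence intensity with signal-to-noise per printed feature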
[17] = probe aShh binding to arrayed compounds – biochemical, biotinylated probe, 635/667 nm fluorescence, primary screen (AID 1114); details: small-molecule microarray, higher = more signal;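 note: probe is biotin-labelled aShh protein from a stem cell growth factor screen; measures binding of labelled protein to compounds printed on the slide; score merges feature fluorescence at 667 nm with signal-to-noise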
[18] = probe aNog binding to arrayed compounds – biochemical, biotinylated probe, 635/667 nm fluorescence, primary screen (AID 1115); details: small-molecule microarray, higher = more signal;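 note: probe is biotinylated aNog protein used at 0.15 µg/mL for 1 h at 4 C; z-score combines 667 nm fluorescence of each spot with its signal to noise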
[19] = target: Torsin-1A-interacting protein 1 (Homo sapiens) (UniProt Q5JTV8); test: compound microarray binding of lysate hLAP1 – cell lysate, small-molecule microarray, COS7 lysate, 635/667 nm fluorescence, primary screen (AID 1116); details: 635 nm fluorescence, higher = more signal
Torsin-1A-interacting protein 1 (Homo sapiens), sequence (Q5JTV8 whole entry, looked up): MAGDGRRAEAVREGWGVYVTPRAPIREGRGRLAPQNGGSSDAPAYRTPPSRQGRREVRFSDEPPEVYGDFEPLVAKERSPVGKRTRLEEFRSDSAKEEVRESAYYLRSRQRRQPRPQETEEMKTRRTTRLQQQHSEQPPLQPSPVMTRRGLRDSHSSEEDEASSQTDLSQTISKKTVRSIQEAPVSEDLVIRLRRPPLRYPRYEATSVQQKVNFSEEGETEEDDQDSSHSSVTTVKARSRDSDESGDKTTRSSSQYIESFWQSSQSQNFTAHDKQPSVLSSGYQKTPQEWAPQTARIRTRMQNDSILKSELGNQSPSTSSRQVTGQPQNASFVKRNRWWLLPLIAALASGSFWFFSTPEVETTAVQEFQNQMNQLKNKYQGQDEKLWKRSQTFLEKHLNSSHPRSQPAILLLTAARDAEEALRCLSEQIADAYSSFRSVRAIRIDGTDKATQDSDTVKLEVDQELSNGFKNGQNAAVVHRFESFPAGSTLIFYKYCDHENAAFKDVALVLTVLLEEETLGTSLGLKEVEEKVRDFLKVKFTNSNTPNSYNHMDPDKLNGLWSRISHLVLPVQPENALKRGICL

[20] = target: Alpha-bungarotoxin (Bungarus multicinctus) (UniProt P60615); test: compounds binding labelled alpha-BTX control protein – biochemical, small-molecule microarray, Alexa647 label, 635/667 nm fluorescence, artefact control for SMM control protein annotation, profiling panel (AID 1117); details: alpha-BTX-A647 binding fluorescence, higher = more signal
Alpha-bungarotoxin (Bungarus multicinctus), sequence (P60615 whole entry, looked up): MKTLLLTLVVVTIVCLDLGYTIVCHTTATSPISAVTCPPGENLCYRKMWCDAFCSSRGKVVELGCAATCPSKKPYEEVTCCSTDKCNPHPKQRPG

| Structure (SMILES) | composite z-score [1] | composite z-score [2] | composite z-score [3] | z-score [4] | composite z-score [5] | composite z-score [6] | composite z-score [7] | composite z-score [8] | composite z-score [9] | composite z-score [10] | composite z-score [11] | z-score [12] | composite z-score [13] | composite z-score [14] | composite z-score [15] | composite z-score [16] | composite z-score [17] | composite z-score [18] | composite z-score [19] | composite z-score [20] |
| --- | --- | --- | --- | --- | --- | --- | --- | --- | --- | --- | --- | --- | --- | --- | --- | --- | --- | --- | --- | --- |
| CCOC(=O)[C@H](Cc1ccccc1)NC(=O)CCC1CC(OC(=O)NCc2ccc3c(c2)OCO3)CC2(CCCC(COC(=O)NCCC(C)C)O2)O1 (stereo not given in full) | 1.21 | -0.197 | -0.287 | 0.0184 (inactive) | 1.12 | 0.18 | -0.0617 | 0.743 | 0.415 | 0.367 | 1.38 | -1.01 | 0.619 | 0.487 | -0.252 | 0.0704 | 0.0639 | -0.19 | 0.0293 | 0.434 |
| COc1ccc(O[C@@H]2[C@H](O)CO[C@@H]2C=Cc2ccccc2)cc1 | 0.638 | -0.228 | -0.256 | -1.63 (inactive) | -0.0055 | -0.0208 | -0.169 | 0.367 | 0.148 | 0.448 | 0.16 | 0.238 | 0.138 | 0.0425 | -0.665 | -0.148 | -0.399 | -0.111 | 0.288 | 0.369 |
| CC(C)CCN1CCc2nc(COc3ccccc3)c3c(c2C1)CO[C@@H](C)C3 | 0.605 | 0.179 | 0.844 | 0.893 (inactive) | -0.185 | -0.113 | -0.0715 | -0.204 | -0.471 | 0.71 | 0.25 | 0.911 | 0.0637 | 0.683 | 0.0677 | -0.118 | 0.0796 | 0.15 | 0.686 | 0.221 |
| C[C@@H](c1ccccc1)N1C(=O)[C@H]2[C@H]3[C@H](O)[C@H](O)CC(=NOCc4ccccc4)[C@H]3CC[C@H]2C1=O | 0.8 | -0.197 | -0.442 | -0.0874 (inactive) | 0.601 | 0.535 | 0.45 | 0.44 | 0.312 | -0.27 | 1.43 | 0.547 | 0.491 | 0.209 | -0.298 | -0.0635 | -0.0626 | -0.425 | 0.826 | 0.571 |
| C[C@@H](ON=C1[C@H]2CCn3c(=O)n(-c4ccccc4)c(=O)n3[C@H]2[C@H](O)[C@@H]2O[C@H]12)c1cn([C@@H]2COC[C@H]2O)nn1 | 0.507 | -0.235 | -0.511 | 0.413 (inactive) | 0.31 | 0.555 | 0.702 | 0.51 | 0.446 | 0.0788 | 0.361 | -2.38 | 0.698 | -0.287 | -0.568 | -0.119 | 0.0611 | 0.139 | 0.07 | 0.237 |
| CO[C@@H]1COC(=O)[C@H](CCSC)NC(=O)CC=C[C@@H](C)COC(=O)CCC[C@H]1C | 0.919 | -0.374 | -1.25 | -0.433 (inactive) | 0.399 | 1.26 | 1.03 | 1.03 | 2.36 | -1.51 | -1.18 | -0.346 | 1.65 | -1.94 | -2.51 | -0.175 | -0.214 | -0.472 | 0.813 | -0.354 |
| COC(=O)[C@@H]1CC[C@H](C)[C@@H](c2ccc(C)cc2)N1C(=O)c1ccc(C=NO[C@H](C)c2cn([C@@H]3COC[C@H]3O)nn2)cc1 | 0.266 | -0.132 | -0.369 | 0.0134 (inactive) | 0.718 | 0.891 | 0.67 | 0.66 | 0.831 | -1.14 | 1.33 | -1.06 | 0.635 | 0.0264 | -0.361 | -0.152 | 0.0141 | -0.0065 | 0.581 | -0.0105 |
| COc1ccc(COC(=O)NN=C2C[C@@H](O)[C@@H](O)[C@@H]3[C@@H]4C(=O)N(c5ccc(F)cc5F)C(=O)[C@@H]4CC[C@H]23)cc1 | 0.299 | 0.939 | 1.22 | -0.531 (inactive) | 0.0785 | -0.258 | -1.2 | -0.496 | -1.13 | -0.009 | -0.246 | -0.107 | -0.551 | -0.252 | -0.318 | -0.169 | -0.0769 | -0.273 | -0.724 | 0.616 |
| CC(=O)Nc1ccc([C@@H]2N[C@H](C(=O)O)CC[C@H]2C)cc1 | 0.136 | -0.108 | -0.401 | 0.303 (inactive) | 0.32 | 0.461 | 0.546 | 0.409 | 0.444 | 0.133 | -0.0931 | 1.1 | 0.523 | -0.105 | -0.635 | -0.0203 | -0.226 | -0.213 | 0.14 | 0.273 |
| CCOC(=O)[C@H](CC(C)C)NC(=O)CCC1CC(OC(=O)NCCc2ccc(F)cc2)CC2(CCCC(COC(=O)NCC(c3ccccc3)c3ccccc3)O2)O1 (stereo not given in full) | 1.1 | 0.096 | -0.437 | 0.0587 (inactive) | 0.588 | 0.873 | 0.319 | 0.824 | 0.697 | -0.0427 | 0.776 | 0.612 | 0.319 | 0.479 | -0.476 | -0.152 | -0.214 | -0.501 | 0.145 | 0.71 |
| O=C1[C@H]2[C@H]3[C@H](O)[C@H](O)CC(=NOC[C@@H](O)COCc4ccco4)[C@@H]3CC[C@H]2C(=O)N1C[C@@H]1CCCO1 | 0.396 | -0.549 | -1.2 | -0.134 (inactive) | 0.204 | 1.24 | 1.14 | 1.49 | 1.51 | 1.22 | 0.0714 | 0.557 | 1.11 | -1.05 | -1.73 | -0.117 | -0.0553 | -0.218 | 0.3 | -0.075 |
